In the library only some 8.7% were active in any assay of this set; here they are far more common.
BAZ2B block – blocks human BAZ2B; Q9UIF8; Potency, µM (doses to about 114 µM), for the others: top-dose activity change, negative = inhibition, hits mostly inhibitors; 360,000 compounds, 4.4% hits; AlphaScreen BAZ2B-H3K14Ac peptide displacement; note: % is set by controls: 0 for no effect and ±100 for the full control effect; nearly all actives have a fitted effect of over 60% in size
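Protein-peptide AlphaScreen: BAZ2B 50 nM, b-H3K14Ac 50 nM, 1x PBS pH 7.4 + 0.01% Tween-20. Preincubation 30 min RT; cpd 30 min RT (top 110 uM); beads 20 min RT, light-protected.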
Sfp PPTase inh – Sfp phosphopantetheinyl transferase inhibition; Biochemical Sfp PPTase activity, qHTS; Potency, µM, for inactives: largest response in the series, negative = inhibition, actives largely listed as inhibitors; 310,000 compounds, 3.5% hits; Q9F4F7; AID 1490;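 note: the enzyme is Sfp with the accession as filed and its product quenches rhodamine fluorescence; 0% = enzyme reaction without inhibitor and -100% = no enzyme wells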
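Fluorescence-quenching assay with 15 nM Sfp, 5 uM rhodamine-CoA and 12.5 uM BHQ-2-labelled ybbR peptide in pH 7.6 Hepes/MgCl2 buffer. Enzyme was pre-incubated with compound for 15 min at room temperature. Rate was taken from the 30-min fluorescence change (525/598 nm).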
G9a block – G9a (human) methyltransferase inhibition. Potency, µM (titrated, usually from 102 µM), for inactives: top-dose activity, negative = inhibition, usual class: inhibitors. G9a H3K9 monomethylation, AlphaScreen, 2 h. AID 504332. 350,000 compounds, 8.8% hits. Q96KQ7; note: % is set by controls: 0 for no effect and ±100 for the full control effect; nearly all actives have a fitted effect of over 75% in size
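AlphaScreen detection with an anti-monomethyl H3K9 antibody quantified product after a 2 h room-temperature reaction containing 500 nM biotinylated H3K9 peptide, 20 µM SAM and 20 nM enzyme, which had been preincubated 15 min with compound.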
ALOX12 inh – inhibitors of human 12S-lipoxygenase ALOX12 | AID 1671190 | Potency, µM (titrated, usually from 108 µM), without a hit: at the top dose activity change, negative = inhibition, actives largely listed as inhibitors | purified 12hLO, xylenol orange hydroperoxide absorbance | P18054 | 580,000 compounds, 1.1% hits; note: % is set by controls: 0 for no effect and ±100 for the full control effect
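Purified human 12hLO at 150 nM in 25 mM Hepes, 0.01% Triton X-100, pH 7.0, preincubated 15 min at room temperature with compound. Reaction started with 40 uM arachidonic acid, 30 min at room temperature. Hydroperoxide measured by Fe-xylenol orange, 573/405 nm absorbance ratio.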
HP1b chromo inh – HP1-beta chromodomain-methylated histone interaction inhibition. AlphaScreen HP1-beta / biotin-H3K9me3 peptide binding. Potency, µM (doses to about 114 µM), for inactives: at the top dose activity change, negative = inhibition, hits mostly inhibitors. 390,000 compounds, 0.56% hits. AID 540317; note: nearly all actives have a fitted effect of over 70% in size
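AlphaScreen: HP1-beta (50 nM) preformed 30 min with biotin-H3(1-18)K9me3 peptide (50 nM) in PBS pH 7.4, 0.01% Tween-20. Compound added for 30 min at RT, then streptavidin donor/nickel chelate acceptor beads (10 ug/mL) for 30 min.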
JMJD2A Tudor inh – inhibitors of human JMJD2A Tudor domain; O75164; AlphaScreen JMJD2A-Tudor / H3K4me3 peptide binding; Potency, µM (titrated, usually from 114 µM), inactives show at the highest dose activity change, negative = inhibition, actives largely listed as inhibitors; 390,000 compounds, 4.4% hits; AID 504339; note: % is set by controls: 0 for no effect and ±100 for the full control effect; nearly all actives have a fitted effect of over 50% in size
Target sequence (O75164 whole entry, looked up, the tested form may be a part): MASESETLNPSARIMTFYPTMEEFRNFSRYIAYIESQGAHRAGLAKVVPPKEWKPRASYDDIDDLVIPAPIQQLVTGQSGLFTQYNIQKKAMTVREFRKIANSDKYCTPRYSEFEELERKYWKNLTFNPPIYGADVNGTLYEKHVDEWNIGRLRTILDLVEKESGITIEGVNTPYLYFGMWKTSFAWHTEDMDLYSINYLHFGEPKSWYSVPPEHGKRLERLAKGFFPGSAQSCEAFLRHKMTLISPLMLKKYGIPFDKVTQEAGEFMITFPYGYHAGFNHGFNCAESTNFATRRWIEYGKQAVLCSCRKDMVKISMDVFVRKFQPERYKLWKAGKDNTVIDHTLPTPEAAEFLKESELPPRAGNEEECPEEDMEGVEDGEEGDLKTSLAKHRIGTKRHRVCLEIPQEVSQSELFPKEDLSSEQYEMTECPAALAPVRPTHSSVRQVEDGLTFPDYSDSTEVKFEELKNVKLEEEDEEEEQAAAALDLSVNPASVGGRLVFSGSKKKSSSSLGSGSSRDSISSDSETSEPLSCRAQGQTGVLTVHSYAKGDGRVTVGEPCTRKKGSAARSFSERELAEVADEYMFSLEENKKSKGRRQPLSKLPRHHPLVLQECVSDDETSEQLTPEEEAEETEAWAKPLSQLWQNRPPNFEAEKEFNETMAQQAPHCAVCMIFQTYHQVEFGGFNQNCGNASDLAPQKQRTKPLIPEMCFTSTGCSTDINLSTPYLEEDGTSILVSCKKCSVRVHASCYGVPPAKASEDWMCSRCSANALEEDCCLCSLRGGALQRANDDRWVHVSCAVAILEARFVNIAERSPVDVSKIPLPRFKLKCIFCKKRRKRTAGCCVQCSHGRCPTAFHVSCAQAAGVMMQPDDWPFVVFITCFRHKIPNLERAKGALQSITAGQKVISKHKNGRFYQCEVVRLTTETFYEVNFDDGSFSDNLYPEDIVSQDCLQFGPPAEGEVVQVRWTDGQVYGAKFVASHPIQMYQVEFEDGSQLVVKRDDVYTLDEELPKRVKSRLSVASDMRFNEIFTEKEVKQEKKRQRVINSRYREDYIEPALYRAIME
Numbers without * were called inactive; ! = not confirmed by another sample; [ ] = dose if it differs, or a comment. Calls come from the whole dose curve; as a rule, active = well fitted curve in the direction sought with a large enough effect; inconclusive = small, poorly fitted or top-dose-only effect, or another doubt; inactive = no such curve, though single readings can be large; an effect the other way counts as inactive or inconclusive. Potency is the fitted concentration of half-maximal effect.

For CC1=NN(c2nc(C)cc(C)n2)C(=O)C1Cc1ccc(Br)cc1 (centres undefined) the results were ALOX12 inh -12%.
`O=C(NNC(=S)NC(=O)c1ccco1)c1ccc(F)cc1` gave BAZ2B block -1%, Sfp PPTase inh inconclusive, G9a block inconclusive, ALOX12 inh 51%, HP1b chromo inh 55% and JMJD2A Tudor inh 2%.
Cc1cc(C2CCCCC2)n(O)c(=O)c1 was read as BAZ2B block 79µM*, Sfp PPTase inh 5%, G9a block 5%[59 µM], ALOX12 inh 40µM*!, HP1b chromo inh 25% and JMJD2A Tudor inh inconclusive.
Cc1ccc(S(=O)(=O)O/N=C2\CCCc3ccccc32)cc1 was read as BAZ2B block -4%, Sfp PPTase inh -1%, G9a block 18%[12.7 µM], ALOX12 inh inconclusive, HP1b chromo inh 55% and JMJD2A Tudor inh 17%.
Screening Cc1ccc(C(=O)NC(=S)Nc2ccc3c(c2)OCCO3)c(C)c1 returned BAZ2B block inconclusive, Sfp PPTase inh 1%, G9a block inconclusive, ALOX12 inh 13µM*, HP1b chromo inh 14% and JMJD2A Tudor inh inconclusive.
`Fc1ccc(NC(=S)NCc2cccnc2)cc1` gave BAZ2B block -21%, Sfp PPTase inh -3%, G9a block 10%, ALOX12 inh -1%, HP1b chromo inh 39% and JMJD2A Tudor inh -8%.
For COC(=O)NCCc1ccccc1OC the results were ALOX12 inh 21%.
For Cc1ccc2nc(SCC(=O)c3ccc(O)cc3O)[nH]c2c1 the results were BAZ2B block -23%, Sfp PPTase inh 50µM*, ALOX12 inh 7%, HP1b chromo inh 31% and JMJD2A Tudor inh 1%.
Screening Cc1ccccc1NC(=O)c1ccc(-c2ccc(Cl)cc2Cl)o1 returned BAZ2B block -2%, Sfp PPTase inh inconclusive, G9a block -7%[59 µM], ALOX12 inh -13%, HP1b chromo inh 60% and JMJD2A Tudor inh 8%.
`COc1ccc(CCNC(=O)CN2C(=O)c3ccccc3S2(=O)=O)cc1OC` gave BAZ2B block 1%, Sfp PPTase inh 21%, G9a block -2%[59 µM], ALOX12 inh 154%, HP1b chromo inh 26% and JMJD2A Tudor inh -6%.
CC(NC(=O)COc1cccc(Br)c1)C(=O)O (centres undefined) was read as BAZ2B block 5%, Sfp PPTase inh 22%, G9a block 50µM*, ALOX12 inh -22%[57.4 µM], HP1b chromo inh 44% and JMJD2A Tudor inh 0%.
`Cc1ccc(NC(=O)COc2coc(CN3CCc4ccccc43)cc2=O)cc1Cl` gave BAZ2B block 50µM*, G9a block -26%, ALOX12 inh inconclusive, HP1b chromo inh -35% and JMJD2A Tudor inh 45µM*.
Screening CCc1nc(SCC(=O)c2cccc([N+](=O)[O-])c2)n[nH]1 returned BAZ2B block 0%, Sfp PPTase inh inconclusive, G9a block inconclusive, ALOX12 inh -32%, HP1b chromo inh inconclusive and JMJD2A Tudor inh 40µM*.
For O=C(c1ccco1)N(CCc1ccccc1)Cc1cccs1 the results were ALOX12 inh -17%.
Screening COc1ccccc1-c1c(C)nn2c(SCC(=O)NCc3ccccc3)cc(C)nc12 returned ALOX12 inh 8%.
COc1ccc(CCN(C)C(=O)C2CCN(Cc3ccccc3)CC2)cc1OC was read as BAZ2B block 12%, Sfp PPTase inh -7%, G9a block 11%, ALOX12 inh -16%, HP1b chromo inh inconclusive and JMJD2A Tudor inh 22µM*.
`CCN(CC)C(=O)c1ccc(/C=C/c2c[nH]c3ccccc23)[n+](C)c1` gave BAZ2B block -9%, Sfp PPTase inh -17%, G9a block 3.2µM*, ALOX12 inh inconclusive, HP1b chromo inh 19% and JMJD2A Tudor inh inconclusive.

High-throughput results deposited in PubChem BioAssay by National Center for Advancing Translational Sciences (NCATS).
